Among all 1,200 compounds or so, about 480 (40%) were called active. About 29% were inconclusive and are not listed. The list shows a part of the results. Values without a mark were called inactive. Calls follow the shape of the dose curve; as a rule, active = well fitted inhibition curve with a large enough effect; inconclusive = small, poorly fitted or top-dose-only effect; inactive = no such curve, though single readings can be large or run the other way.
Assay: qHTS Assay to Find Inhibitors of Chronic Active B-Cell Receptor Signaling: Hit Validation in Primary Screen; also: nearly all actives have a fitted effect of over 75% in size
Details: ABC-DLBCL IkB-luc/CBR ratio luminescence, 4 h; series mostly up to 46.1 µM; activity change, negative = inhibition: at the top concentration
How it was run: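 Concentration series (3 nM to 46 uM) tested on TMD8 cells induced with doxycycline for 4 h. Filter-corrected green (IkBa fusion) over red (unfused) luciferase signal; Data were normalised to 10 uM MG-132 and untreated cell wells.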
% is scaled to controls: 0 for no effect and ±100 for the full control effect; potency is read from the fitted curve at half-maximal effect.

Row | SMILES | Potency | activity change, negative = inhibition
1 | CCOc1ccc2c(c1)C(C)=CC(C)(C)N2S(=O)(=O)c1ccc(NC(C)=O)cc1 | 1.3 µM (active) | 
2 | Cc1ccc(NC(=S)NNC(C)(C)C)cc1 |  | -1.5%
3 | COc1cc2c(cc1OC)-c1cc(NC3CCCCC3)nc(=O)n1CC2 | 23.1 µM (active) | 
4 | CC(C)c1ccc(/C=N/NC(=O)c2ccccc2Cl)cc1 | 20.6 µM (active) | 
5 | COC(=O)c1cn(C(=O)c2ccc(OC)cc2)c2ccccc12 |  | 38.5%
6 | CCOc1ccc(OCc2ccc(C(=O)N/N=C(\C)c3ccccn3)cc2)cc1 |  | -1.73%
7 | Oc1[nH]c2ccc(Br)cc2c1N=NC(=S)Nc1ccc(F)cc1 |  | 6.69%
8 | CC(C)COc1ccc(C(=O)Nc2cc(S(=O)(=O)N3CCOCC3)ccc2N2CCCC2)cc1 |  | -6.48%
9 | COc1ccc(NC(=S)N=Nc2c(O)[nH]c3ccccc23)cc1 |  | -16.6%
10 | COc1ccccc1-c1cc(C(=O)Nc2cccnc2)no1 |  | 154%
11 | COc1ccc(C(=O)/C=C2/c3ccccc3CC(C)(C)N2C)cc1 | 20.6 µM (active) | 
12 | CC(/C=N/NC(=O)c1cc(-c2ccccc2)nc2ccccc12)=C\c1ccco1 | 5.8 µM (active) | 
13 | Cc1ccc(Nc2nc(-c3c(C)nc4ncccn34)cs2)cc1 | 4.11 µM (active) | 
14 | Cc1ccnc(NC(=O)c2cccc(S(=O)(=O)Nc3ccc(C)cc3C)c2)c1 |  | 5.49%
15 | O=C(CSc1cccc[n+]1[O-])CSc1cccc[n+]1[O-] |  | -7%
16 | Cc1ccccc1NC(=S)NCc1ccc2c(c1)cc(C)n2C | 1.46 µM (active) | 
17 | COc1ccc(COC(=O)c2cc([N+](=O)[O-])ccc2N2CCOCC2)cc1F | 0.092 µM (active) | 
18 | CC(=O)Nc1ccc(NS(=O)(=O)c2cc(-c3n[nH]c(=O)c4ccccc34)ccc2C)cc1 | 23.1 µM (active) | 
19 | COc1ccc(NC(=S)NC(=O)/C=C/c2ccco2)cc1 |  | -12.3%
20 | CC(C)n1c(SCC(=O)Nc2ccccc2)nc2c1c(=O)n(C)c(=O)n2C | 18.4 µM (active) | 
21 | O=C(Nc1nc2c(F)cc(F)cc2s1)c1ccccn1 | 13 µM (active) | 
22 | CCOc1ccccc1NC(=O)Cn1nnc(C(=O)NCc2cccs2)c1N | 2.59 µM (active) | 
23 | CC(C)N1C(=O)/C(=C/c2nc3ccccc3c(=O)n2-c2ccccc2)c2ccccc21 | 18.4 µM (active) | 
24 | O=Cc1ccc(O)c2ncccc12 |  | -2.92%
25 | Cc1ccc(CSc2nc3ccccc3cc2C=O)cc1 | 2.91 µM (active) | 
26 | CCOC(=O)c1[nH]c(C)c(C(=O)N2CCc3ccccc32)c1C | 4.61 µM (active) | 

Row | SMILES | Potency | activity change, negative = inhibition
27 | N#CC1=C(N)OC2=C(CCc3ccccc32)C1c1ccccc1 (stereo unspecified) | 2.59 µM (active) | 
28 | CC(/C=C/c1ccccc1)=N\NC(N)=S |  | -5.71%
29 | CCc1cc2c(=O)[nH]c(-c3ccccn3)nc2s1 | 14.6 µM (active) | 
30 | Cc1ccccc1C1=NC(C(F)(F)F)(C(F)(F)F)c2c(n(C)c(=O)n(C)c2=O)N1 |  | -19.6%
31 | COc1ccc(NC(=O)CSc2nc(N)c(C(=O)Nc3ccc(N(C)C)cc3)s2)cc1 |  | -13.4%
32 | COc1ccccc1-c1nnc2n1N=C(c1ccc(O)c(O)c1)CS2 | 0.206 µM (active) | 
33 | Oc1cccc(/C=N/Nc2ccc(Cl)nn2)c1O | 14.6 µM (active) | 
34 | O=C(CCl)Nc1cccc(S(=O)(=O)NC2=NCCC2)c1 | 13 µM (active) | 
35 | COc1ccc(C2=Nn3c(nnc3-c3ccccc3OC)SC2)cc1OC | 1.3 µM (active) | 
36 | COc1cc2c(cc1OC)-c1cc(Nc3ccc(C)cc3)nc(=O)n1CC2 | 18.4 µM (active) | 
37 | CCOC(=O)c1ccc(NC(=S)NNC(C)(C)C)cc1 |  | -6.72%
38 | CCCN1C(=O)C(=O)c2cc(Cl)ccc21 | 18.4 µM (active) | 
39 | Cc1noc(C)c1CSc1ccc2ccccc2n1 |  | 23.1%
40 | COc1ccc(Nc2cc(C)nc(-n3nc(C)cc3C)n2)cc1 | 7.31 µM (active) | 
41 | Cc1ccc(S(=O)(=O)Nc2cccc3cccnc23)cc1 | 8.2 µM (active) | 
42 | O=C(CSc1ncn[nH]1)Nc1nnc(-c2ccccc2)s1 | 0.231 µM (active) | 
43 | COc1ccccc1-c1nc2c3ccccc3nc(=S)n2[nH]1 |  | -12.7%
44 | COc1ccc(C)cc1NS(=O)(=O)c1ccc(-c2cnc(C3CC3)o2)cc1 | 0.92 µM (active) | 
45 | CCOc1ccc(NC(=S)N(CCc2c(C)[nH]c3ccccc23)Cc2cccnc2)cc1 |  | -24%
46 | OCC1OC(n2cnc3c(NC4CCCCC4)ncnc32)C(O)C1O (stereo unspecified) | 1.46 µM (active) | 
47 | CSc1ccc(COC(=O)c2cc([N+](=O)[O-])ccc2N2CCOCC2)cc1 | 0.58 µM (active) | 
48 | COc1cc(-c2noc(C)c2C#Cc2ccc(N)cc2)cc(OC)c1OC | 2.91 µM (active) | 
49 | COc1ccc(/C=C/C(=O)c2cc(F)ccc2OC(=O)c2ccccc2OC)cc1OC | 1.3 µM (active) | 
50 | NNC(=O)c1[nH]c2ccc(Br)cc2c1-c1ccccc1 |  | 3.52%
51 | CCc1ccc(CNC(=O)Cc2ccc(NC(=O)C3=C(C)OCCS3)cc2)cc1 | 2.06 µM (active) | 

Source: PubChem BioAssay AID651558 (National Center for Advancing Translational Sciences (NCATS), 2012)
